A selection: hits, their analogues and other compounds. The true share with any hit is near 8%.
MARV entry inh = qHTS for Inhibitors of binding or entry into cells for Marburg Virus; Marburg virus pseudotype entry/binding inhibition, cell-based; Potency, µM (top dose mostly 49.2 µM), actives largely listed as inhibitors; AID 720532, 2013; actives 6.5% (n = 18,000)
Lassa entry = qHTS for Inhibitors of binding or entry into cells for Lassa Virus | Lassa virus pseudotyped entry inhibition, cell-based qHTS | Potency, µM (doses to about 49.2 µM), hits mostly inhibitors | actives 4.1% (n = 18,000)
Each line names hits and unclear results; the compound was inactive in the other large screens; ! = not confirmed by another sample. Calls follow the shape of the full dose curve; tested in HEK293 cells.

COc1ccc(CN2CCN(C(c3ccc(F)cc3)c3ccc(F)cc3)CC2)c(OC)c1OC	MARV entry inh 10µM, Lassa entry 22µM
CN1CCN(C2=Nc3cc(F)ccc3Cc3ccccc32)CC1	MARV entry inh inconclusive
Cc1ccc2c(c1)CN(CCNC(=O)c1cc3ccccc3oc1=O)CC(C)O2 (configuration not stated)	none
COc1ccccc1-c1nccc(NCc2cccc(C)c2)n1	MARV entry inh 13µM
Fc1ccc(-c2nn3ccccc3c2-c2ccncc2)cc1	MARV entry inh inconclusive
CC(CCN1CCCc2nc(C)c(C)cc21)=NO[C@H](C)CN1CCCc2nc(C)c(C)cc21	none
COC1=C(C(=O)c2ccccc2)C(=O)[C@@]2(CC=C(C)C)CC(C#N)C[C@@]1(CC=C(C)C)C2=O (some centres not stated)	Lassa entry inconclusive
O=S1CCN(Cc2ccc(-c3ccc4ncnc(Nc5ccc(OCc6ccccc6)c(Cl)c5)c4c3)o2)CC1	MARV entry inh inconclusive
COC(=O)C[C@H]1c2ccccc2[C@@H]2C(=C[C@@H](C)[C@H]3C(=O)NC(=O)[C@H]32)N1C(=O)OC	none
COC1=C2C[C@@H](C)C[C@H](OC)[C@H](O)[C@@H](C)/C=C(\C)[C@H](OC(N)=O)[C@@H](OC)/C=C\C=C(/C)C(=O)NC(=CC1=O)C2=O	MARV entry inh 16µM, Lassa entry 18µM
CCN1\C(=C/C=C/C=C/c2sc3ccccc3[n+]2CC)Sc2ccccc21	MARV entry inh 7.08µM, Lassa entry 11.2µM
CC/C(=C(\c1ccccc1)c1ccc(OCCN(C)C)cc1)c1ccccc1	MARV entry inh 10µM! (no result: Lassa entry)
CC[C@@H](C)[C@H](NS(=O)(=O)c1cccc2ccccc12)C(=O)N[C@H](C=O)Cc1c[nH]c2ccccc12	MARV entry inh 3.55µM, Lassa entry inconclusive
Fc1ccc(-c2ncn(C3CCNCC3)c2-c2ccnc(Oc3ccc(F)c(F)c3)n2)cc1	MARV entry inh 3.5µM, Lassa entry inconclusive
CN(C)CCOc1ccccc1Cc1ccccc1 (tested in a mixture with another compound)	MARV entry inh inconclusive
C=C(C[C@]1(C(=O)OC)C[C@]2(CC=C(C)C)C(=O)C(C(=O)CC(C)C)=C(O)[C@@](CC=C(C)C)(C1)C2=O)C(=O)OC	none (no result: Lassa entry)
CCN1C(=NCc2cccc(C(F)(F)F)c2)NC(c2cccc(F)c2)C(C(=O)OC)=C1C (configuration not stated)	none
O=C(C1CCCCC1)N1C[C@@H](O)[C@@H](n2cc(C3CC3)nn2)C[C@@H]1c1ccc(Cl)cc1	none
O=C(CCCN1CCN(c2ccccn2)CC1)c1ccc(F)cc1	none
C[C@@H]1N[S+](=O)([O-])c2cc(Cl)ccc2O[C@H]1c1ccccc1	none
COC(=O)CC=C1c2ccccc2[C@@H](OC)[C@@H]1C	none
COc1ccc2c(c1)CO[C@H]([C@H](O)COC(C)=O)[C@H]2C=Cc1ccccc1	none
CN1C[C@H](C(=O)N[C@]2(C)O[C@]3(O)[C@H]4CCCN4C(=O)[C@H](Cc4ccccc4)N3C2=O)C[C@H]2c3cccc4[nH]cc(c34)C[C@@H]21	MARV entry inh inconclusive
COc1ccc2[nH]cc(CCNc3ncncc3-c3ccc(N(C)C)cc3)c2c1	MARV entry inh 16µM
C=CCNC(=O)[C@H]1C=C(OC)C(=O)C[C@H](c2ccccc2)[C@H]1C	none
CCCCC(=O)OCC(=O)[C@]1(O)Cc2c(O)c3c(c(O)c2[C@@H](O[C@H]2C[C@H](NC(=O)C(F)(F)F)[C@H](O)[C@H](C)O2)C1)C(=O)c1c(OC)cccc1C3=O	MARV entry inh inconclusive, Lassa entry 2.8µM
COc1cc(/C=C/C(=O)c2cccs2)cc(OC)c1OC	MARV entry inh inconclusive, Lassa entry 32µM
CCN1/C(=C/C=C/c2sc3ccccc3[n+]2CC)Sc2ccccc21	MARV entry inh 2.8µM, Lassa entry 2.5µM
COc1ccc(N2C(=O)N3[C@H](c4ccccc4)[C@@H](C)C[C@H]4c5ccccc5C[C@]43C2=O)cc1	none
Cc1cnc(C)c(-c2ccc(F)c3c2OC(CNC(=O)/C=C/c2cccs2)C3)n1 (configuration not stated)	Lassa entry inconclusive
CCOC(=O)CN1C(=O)CC(C[C@@H](O)C2C[C@@H](C)C[C@H](C)C2=O)CC1=O (some centres not stated)	none
C=C[C@@H]1C[C@@H](C=C)OP(=O)(O[C@@H](C=C)[C@@H](C)C(=O)OC)O1 (some centres not stated)	none

Source: PubChem
